Experimental data from PubChem BioAssay AID1510 (The Scripps Research Institute Molecular Screening Center, 2009).
Out of some 220,000 compounds screened, about 570 (0.26%) were called active. The entries come from a sample that favours actives as a whole. Values without a mark were called inactive. Rule as the data show it: active = inhibition above about 29%; inactive = the rest.

Molecular target: Sphingosine 1-phosphate receptor 4 (Homo sapiens) (UniProt O95977)
Assay: S1P4 receptor antagonists, primary screen, cell-based (AID 1510);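 also: 0% = wells stimulated with agonist and 100% = vehicle wells without agonist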
Details: S1P4-expressing cells, antagonist mode, reporter read-out; at 4.98 µM; hits give high values

Sphingosine 1-phosphate receptor 4 (Homo sapiens), sequence (O95977 whole entry, looked up): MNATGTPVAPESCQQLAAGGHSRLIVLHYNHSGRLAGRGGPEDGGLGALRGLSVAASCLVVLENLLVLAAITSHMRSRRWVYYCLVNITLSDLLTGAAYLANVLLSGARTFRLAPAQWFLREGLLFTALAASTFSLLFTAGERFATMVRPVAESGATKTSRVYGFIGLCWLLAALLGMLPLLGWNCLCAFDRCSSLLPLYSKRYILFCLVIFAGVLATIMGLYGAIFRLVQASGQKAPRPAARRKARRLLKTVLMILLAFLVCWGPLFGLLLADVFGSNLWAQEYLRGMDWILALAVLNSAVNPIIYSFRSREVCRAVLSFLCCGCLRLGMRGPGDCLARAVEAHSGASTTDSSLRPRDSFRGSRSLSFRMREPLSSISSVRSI

Compound	inhibition
Cc1ccc(-c2nn(CCC#N)cc2C(=O)O)cc1C	-15.8%
CN1CCN(Cc2ccc(OC(F)(F)F)cc2)CC1	-5.02%
COP(=O)(NS(=O)(=O)c1ccccc1)OC	-0.89%
CN(C)CC1Oc2ccccc2OC1(O)c1ccccc1 (stereo not given)	66% (active)
O=C(COC(=O)Cc1ccccc1)Nc1ccc(F)cc1	-14%
